The campaign covered roughly 350,000 compounds. About 31,000 (8.9%) were called active. Not shown: some 15% with an inconclusive outcome. The rule behind the calls is not given here. Shown is part of a subset that was picked to be rich in actives.

The assay deals with T1, Histone-lysine N-methyltransferase EHMT2 (Homo sapiens) (UniProt Q96KQ7).
T1 sequence (whole entry): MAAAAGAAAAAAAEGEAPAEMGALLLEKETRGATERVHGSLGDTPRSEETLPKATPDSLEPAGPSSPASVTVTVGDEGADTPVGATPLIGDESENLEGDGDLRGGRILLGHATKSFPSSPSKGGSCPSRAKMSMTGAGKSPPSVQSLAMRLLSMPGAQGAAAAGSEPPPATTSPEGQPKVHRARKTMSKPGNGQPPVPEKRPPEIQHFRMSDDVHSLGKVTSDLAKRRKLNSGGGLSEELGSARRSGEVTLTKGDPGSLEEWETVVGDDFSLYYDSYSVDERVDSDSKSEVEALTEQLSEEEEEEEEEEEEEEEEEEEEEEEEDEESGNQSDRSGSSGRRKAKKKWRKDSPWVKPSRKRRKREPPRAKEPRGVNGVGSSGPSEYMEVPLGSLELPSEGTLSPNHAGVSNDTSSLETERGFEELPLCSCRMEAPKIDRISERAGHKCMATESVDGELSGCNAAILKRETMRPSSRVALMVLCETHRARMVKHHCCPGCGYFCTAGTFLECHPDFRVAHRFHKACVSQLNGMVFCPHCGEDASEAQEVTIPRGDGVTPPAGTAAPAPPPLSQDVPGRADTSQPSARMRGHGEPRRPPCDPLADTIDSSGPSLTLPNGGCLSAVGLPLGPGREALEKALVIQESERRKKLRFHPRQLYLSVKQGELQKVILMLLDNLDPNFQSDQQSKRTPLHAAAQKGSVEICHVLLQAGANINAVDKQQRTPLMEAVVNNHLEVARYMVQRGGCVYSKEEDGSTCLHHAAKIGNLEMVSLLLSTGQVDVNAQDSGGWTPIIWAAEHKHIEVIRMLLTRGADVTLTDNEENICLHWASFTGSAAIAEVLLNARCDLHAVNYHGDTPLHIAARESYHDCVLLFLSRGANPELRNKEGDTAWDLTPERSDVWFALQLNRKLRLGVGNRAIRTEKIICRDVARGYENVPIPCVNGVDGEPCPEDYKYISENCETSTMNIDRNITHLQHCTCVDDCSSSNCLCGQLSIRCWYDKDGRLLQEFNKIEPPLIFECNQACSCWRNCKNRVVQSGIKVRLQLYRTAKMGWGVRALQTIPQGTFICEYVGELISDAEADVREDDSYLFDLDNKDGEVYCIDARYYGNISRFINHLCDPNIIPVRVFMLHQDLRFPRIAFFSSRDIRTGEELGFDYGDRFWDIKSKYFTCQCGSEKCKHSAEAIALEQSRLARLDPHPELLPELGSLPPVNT
As to the kind of experiment: qHTS Assay for Inhibitors of Histone Lysine Methyltransferase G9a. [Related pubchem assays (depositor defined):AID504404]. In kind it is functional. (qHTS replaces the single test concentration by a dilution series.)
As for `Cl[Te]1(Cl)OCCO1`, the Potency was 7.94 µM (active).

The values are drawn from ChEMBL document CHEMBL1201862, “PubChem BioAssay data set” (2004).
